Source: the supplement of paper PMC8877412
Structures can show the parent of a compound that is named as a salt. ± gives the uncertainty stated by the source.

What follows are compounds tested on NCC-PMP1-C1 (assay: cell viability relative to DMSO control; higher = less growth inhibition). Conditions: 10 µM; 72 h.
Description: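 NCC-PMP1-C1 pseudomyxoma peritonei cells were seeded in 384-well plates coated with Matrigel and MEF (1e4 cells). Viability was read after 72 h by CCK-8 and expressed as % of the DMSO control, mean ± SD of duplicates.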
Compound `CC(=O)OCC(CCn1cnc2cnc(N)nc21)COC(C)=O` [Famciclovir] has a cell viability of 94.3 ± 12%.
`O=[n+]1c(CBr)c(CBr)n([O-])c2ccccc21` [Conoidin A] gave a cell viability of 112 ± 22%.
In the case of `CC(=O)O[C@]1(C(C)=O)CC[C@H]2[C@@H]3C=C(C)C4=CC(=O)CC[C@]4(C)[C@H]3CC[C@@]21C` [Megestrol Acetate], the cell viability is reported as 91.4 ± 16%.
Compound `CC1=C(CC(=O)O)c2cc(F)ccc2/C1=C\c1ccc([S+](C)[O-])cc1` (stereo unspecified) [Sulindac] has a cell viability of 111 ± 29%.
Work on `C=CC(=O)Nc1cccc(Nc2nc(Nc3ccc(N4CCN(C(C)=O)CC4)cc3OC)ncc2C(F)(F)F)c1` [Rociletinib (CO-1686, AVL-301)] yielded a cell viability of 57.8 ± 3.1%.
For `CN(Cc1cnc2nc(N)nc(N)c2n1)c1ccc(C(=O)N[C@@H](CCC(=O)O)C(=O)O)cc1` [Methotrexate], the cell viability was 110 ± 1.7%.
For `CC(C)C[C@H](NC(=O)[C@H](Cc1ccccc1)NC(=O)c1cnccn1)B(O)O` [Bortezomib (PS-341)], the cell viability was -0.129 ± 0.47%.
In the case of `C=CC(=O)Nc1cc2c(Nc3ccc(F)c(Cl)c3)ncnc2cc1OCCCN1CCOCC1` [Canertinib(CI-1033)], the cell viability is reported as 92.8 ± 7.2%.
For `COC(=O)N[C@H](C(=O)N[C@@H](Cc1ccccc1)[C@@H](O)CN(Cc1ccc(-c2ccccn2)cc1)NC(=O)[C@@H](NC(=O)OC)C(C)(C)C)C(C)(C)C` [Atazanavir Sulfate], the cell viability was 109 ± 1.1%.
In the case of `COc1cc([C@@H]2c3cc4c(cc3[C@@H](O[C@@H]3O[C@@H]5CO[C@@H](C)O[C@H]5[C@H](O)[C@H]3O)[C@H]3COC(=O)[C@H]23)OCO4)cc(OC)c1O` [Etoposide], the cell viability is reported as 61.1 ± 1.9%.
For `CCc1c2c(nc3ccc(OC(=O)N4CCC(N5CCCCC5)CC4)cc13)-c1cc3c(c(=O)n1C2)COC(=O)[C@]3(O)CC` [Irinotecan HCl Trihydrate], the cell viability was 101 ± 4.5%.
`CNC(=O)c1ccc(N2C(=S)N(c3ccc(C#N)c(C(F)(F)F)c3)C(=O)C2(C)C)cc1F` [Enzalutamide (MDV3100)] was tested, and the cell viability was 99.7 ± 15%.
`CCN(CC)CCNC(=O)c1c(C)[nH]c(/C=C2\C(=O)Nc3ccc(F)cc32)c1C` [Sunitinib Malate] was tested, and the cell viability was 50.6 ± 16%.
`Cc1ccc(S(=O)(=O)Nc2nc3ccccc3nc2Nc2ccc3nsnc3c2)cc1` [XL147 analog] gave a cell viability of 96.2 ± 9%.
`CC[C@H]1OC(=O)[C@H](C)[C@@H](O[C@H]2C[C@@](C)(OC)[C@@H](O)[C@H](C)O2)[C@H](C)[C@@H](O[C@@H]2O[C@H](C)C[C@H](N(C)C)[C@H]2O)[C@](C)(O)C[C@@H](C)CN(C)[C@H](C)[C@@H](O)[C@]1(C)O` [Azithromycin] gave a cell viability of 123 ± 2.7%.
In the case of `CCN1CCN(c2ccc(Nc3cc(N(C)C(=O)Nc4c(Cl)c(OC)cc(OC)c4Cl)ncn3)cc2)CC1`, the cell viability is reported as 56.5 ± 0.47%.
`COc1cc(OC)cc(N(CCNC(C)C)c2ccc3ncc(-c4cnn(C)c4)nc3c2)c1` [Erdafitinib] gave a cell viability of 59.1 ± 2.4%.
In the case of `O=NN(CCCl)C(=O)NC1CCCCC1` [Lomustine], the cell viability is reported as 105 ± 11%.
`CCN(CC)CCNC(=O)c1c(C)[nH]c(/C=C2\C(=O)Nc3ccc(F)cc32)c1C` [Sunitinib] was tested, and the cell viability was 35.5 ± 3.6%.
`O=c1[nH]c(=O)n(C2CCCO2)cc1F` (stereo unspecified) showed a cell viability of 108 ± 3.1%.
Work on `NC(=O)NO` [Hydroxyurea] yielded a cell viability of 136 ± 8.1%.
For `C=CC(=O)N1CCC[C@@H](n2nc(-c3ccc(Oc4ccccc4)cc3)c3c(N)ncnc32)C1`, the cell viability was 59 ± 5.5%.
`CCN(CC)CCOc1ccc(C(=C(Cl)c2ccccc2)c2ccccc2)cc1` [Clomifene citrate] showed a cell viability of -6.65 ± 0.33%.
With `COc1cc2c(Oc3ccc4[nH]c(C)cc4c3F)ncnc2cc1OCCCN1CCCC1` [Cediranib (AZD2171)] the cell viability was 22.4 ± 14%.
`CC1(COc2ccc3c(c2)ncn3-c2ccc3cccc(N4CCC(N)CC4)c3n2)COC1` showed a cell viability of 70 ± 8.6%.
In the case of `Nc1nc(CC(=O)Nc2ccc(CCNC[C@H](O)c3ccccc3)cc2)cs1` [Mirabegron], the cell viability is reported as 101 ± 5.9%.
For `CC(=O)O[C@@]12CO[C@@H]1C[C@H](O)[C@@]1(C)C(=O)[C@H](O)C3=C(C)[C@@H](OC(=O)[C@H](O)[C@@H](NC(=O)OC(C)(C)C)c4ccccc4)C[C@@](O)([C@@H](OC(=O)c4ccccc4)[C@H]21)C3(C)C` [Docetaxel], the cell viability was 72.1 ± 2.1%.
Compound `CN(C)C/C=C/C(=O)Nc1cc2c(Nc3ccc(F)c(Cl)c3)ncnc2cc1O[C@H]1CCOC1` [Afatinib (BIBW2992) Dimaleate] has a cell viability of 29.3 ± 2.4%.
For `N#CC[C@H](C1CCCC1)n1cc(-c2ncnc3[nH]ccc23)cn1`, the cell viability was 83.6 ± 8.2%.
`O=C(c1cc(Cc2n[nH]c(=O)c3ccccc23)ccc1F)N1CCN(C(=O)C2CC2)CC1` showed a cell viability of 92.3 ± 8.4%.
With `O=P(O)(O)C(O)(Cn1ccnc1)P(=O)(O)O` [Zoledronic Acid] the cell viability was 109 ± 6%.
With `N=C(N)NC(=N)N1CCOCC1` [Moroxydine HCl] the cell viability was 104 ± 11%.
In the case of `O=C1CCC(N2C(=O)c3ccccc3C2=O)C(=O)N1` (stereo unspecified) [Thalidomide], the cell viability is reported as 110 ± 6.2%.
`C=C1C[C@@H]2CC[C@@]34C[C@H]5O[C@H]6[C@@H](O3)[C@H]3O[C@H](CC[C@@H]3O[C@H]6[C@H]5O4)CC(=O)C[C@@H]3[C@@H](OC)[C@@H](C[C@H](O)CN)O[C@H]3C[C@H]3O[C@@H](CC[C@@H]1O2)C[C@@H](C)C3=C` [Eribulin] gave a cell viability of 53.95 ± 0.3%.
`COc1ccc2c(c1OC)C(=O)O[C@@H]2[C@H]1c2c(cc3c(c2OC)OCO3)CCN1C` [Noscapine HCl] gave a cell viability of 90.5 ± 4.2%.
With `CC(=O)O[C@H]1C(=O)[C@@]2(C)[C@H]([C@H](OC(=O)c3ccccc3)[C@]3(O)C[C@H](OC(=O)[C@H](O)[C@@H](NC(=O)c4ccccc4)c4ccccc4)C(C)=C1C3(C)C)[C@]1(OC(C)=O)CO[C@@H]1C[C@@H]2O` [Paclitaxel] the cell viability was 81.6 ± 12%.
